From PubChem BioAssay AID463173 (ICCB-Longwood Screening Facility, Harvard Medical School, 2010)
In all, about 52,000 compounds went through this assay and about 1,700 (3.3%) were called active. This excerpt belongs to a sample that is enriched for actives. Values without a mark were called inactive. No stated cut-off is given here; in the data, active means survival mostly below about 52% (no sharp cut-off); inactive means mostly above about 56%.

Tested on: Wild type
Assay: growth inhibition of S. aureus wild type versus tarO mutant, primary screen, teichoic acid synthesis inhibitors, RN4220, OD600 (AID 463173)
Settings: S. aureus RN4220 wild type/DeltatarO growth, OD600, 18 h, hits give low values, screened at 18.75 µg/mL (by protocol)

SMILES	survival
COc1cc2ccccc2cc1C(=O)Nc1ccc2oc(-c3ccc(Cl)cc3)nc2c1	91%
Cc1nc(-c2ccccc2)sc1-c1ccc(SCC(=O)Nc2cccc(C(F)(F)F)c2)nn1	67%
COc1nnc(-c2ccc(N3CCCCC3)c(NC(=O)c3ccccc3)c2)c2ccccc12	-6% (active)
CCOC(=O)c1cnc2cc(C(F)(F)F)ccc2c1Nc1ccc(F)cc1F	-12% (active)
Cc1cc(C)c2c(NC(=O)c3ccccc3Cl)c(C(=O)Nc3ccc(C)c(C)c3)sc2n1	64%
CCOc1ccccc1CC1C(=O)Nc2ccc(Br)cc21 (stereo unspecified)	73%
O=C(CSc1nc(-c2ccc(F)cc2)[nH]c1-c1ccccc1)Nc1ccccc1	70%
C=CCn1cc(F)c(=O)n(CC=C)c1=O	109%
Cc1cccc(Cn2c(-c3cccc(Br)c3)nc3ccccc32)c1	124%
CCCCSc1nnc2c(n1)OC(c1ccc(C)s1)Nc1ccccc1-2 (stereo unspecified)	56%
CCc1ccc(CNc2ncc(-c3cccc(OC)c3)n2C)cc1	4% (active)
O=C(COCc1cc(-c2cccs2)on1)N1CCN(c2ccc(F)cc2)CC1	73%
O=C(NCCc1ccccc1Cl)c1cc2ccccn2n1	140%
CCCCOC(=O)c1ccc(NC(=O)C2(c3cccs3)CCOCC2)cc1	72%
COc1ccc(S(=O)(=O)n2nc(C)c(S(=O)(=O)N3CCCCC3)c2C)cc1	63%
Cc1cc(C)cc(Nc2nc3cc(Cl)c(Cl)cc3nc2-n2nc(C)cc2C)c1	81%
O=C(CCC1N=C2c3ccccc3N=C(SCc3ccccc3F)N2C1=O)NCc1ccc(F)cc1 (stereo unspecified)	73%
CC(=O)Nc1cc(C(=O)NCc2ccc(C)cc2)ccc1S(=O)(=O)c1ccc(Cl)cc1	85%
COc1ccc(CNC(=O)c2ccc3nc(CCc4ccccc4)oc3c2)c(OC)c1	131%
CCOc1ccccc1NC(=O)N1CCC(N2CCN(Cc3ccccc3)C(=O)C2=O)CC1	68%
COc1cc(NC(=O)CSc2nc3ccccc3nc2Cc2ccccc2OC)cc(OC)c1	66%
O=C(O)CCSc1nnnn1-c1ccccc1	114%
CCOC(=O)Cn1c(=O)n(-c2ccccc2OC)c2nc(-c3ccc(C(C)C)cc3)nc(C(N)=O)c21	82%

SMILES	survival
CCS(=O)(=O)Nc1ccc(-c2cn3c(C)csc3n2)cc1	78%
CCOC(=O)c1c(C)[nH]c(C)c1S(=O)(=O)N(C)CC(=O)Nc1cc(Cl)ccc1OC	128%
Cc1cc(C)cc(Nc2cc(C)nc3nc(-c4ccco4)nn23)c1	78%
Cc1cccc(N2CCN(S(=O)(=O)c3ccc(F)c(C(=O)Nc4ccc(C(C)C)cc4)c3)CC2)c1C	75%
Cc1cc(C)cc(OCC(=O)Nc2ccc(-c3nc4ccccc4s3)cc2)c1	88%
Cc1nn(CCC(=O)Nc2cccc(C#N)c2)c(C)c1S(=O)(=O)N1CCC(C)CC1	69%
CC(C)c1ccc(/C=C(\C#N)c2nc(-c3ccc(O)cc3)cs2)cc1	0% (active)
COc1cn(CC(=O)Nc2ccc(F)cc2)c(CN2CCCCC2)cc1=O	72%
COc1ccccc1CCNC(=O)C(C)Sc1nc(-c2ccccc2)cc(C(F)(F)F)n1 (stereo unspecified)	53%
Cc1cccc(C)c1OCCn1c(C2CC(=O)N(c3cccc(Cl)c3)C2)nc2ccccc21 (stereo unspecified)	84%
COC(=O)c1ccccc1NC(=O)c1ccc(-c2nc(COc3ccccc3)c(C)o2)cc1	135%
Cc1nc2ccccc2n1C(C)c1ccccc1 (stereo unspecified)	111%
CN1CCN(C(c2ccccc2)c2sc3nc(-c4ccco4)nn3c2O)CC1 (stereo unspecified)	59%
O=C(C1CCN(c2ncnc3c2nc2n3CCCCC2)CC1)N1CCN(c2ccc(Cl)cc2)CC1	55%
Cc1ccc(CNC(=O)CSc2c(C(C)C)cnc3c2c(=O)n(C)c(=O)n3C)cc1	58%
COC(=O)c1ccc(OC)c(Cn2c(=O)n(-c3ccc(C)cc3)c(=O)c3c2cnn3C)c1	76%
Cc1ccc(NC(=O)NC(C)c2c(-n3cccc3)sc(C)c2C)cc1F (stereo unspecified)	74%
Clc1cccc(N2CCN(c3nc4ccccc4n4cnnc34)CC2)c1	70%
CC(C)CC(=O)Nc1c(C(=O)N2CCN(c3ccccc3)CC2)oc2ccccc12	96%
CCCCC1CCC(C(=O)N2CC(=O)Nc3ccc(F)cc3C2c2ccc(F)cc2)CC1 (stereo unspecified)	77%
Cc1ccc(C2C(C(=O)/C=C/c3ccccc3)=C(O)C(=O)N2CCO)cc1 (stereo unspecified)	99%
CCC(Sc1ncc(S(=O)(=O)c2ccc(Cl)cc2)c(=O)[nH]1)C(=O)Nc1ccc(OC)cc1 (stereo unspecified)	96%
COc1cc(OC)cc(C(=O)N2CCC(c3ccncc3)CC2)c1	69%

SMILES	survival
O=C(Nc1c[nH]c2cc(Cl)ccc2c1=O)N1CCCCC1	85%
CCOC(=O)CSc1nc2cc3c(cc2c(=O)n1CCCCCC(=O)NCc1ccc2c(c1)OCO2)OCO3	81%
Cc1ccc(NC(=O)C(=O)NCCc2csc3nc(-c4ccccc4C)nn23)cc1Cl	82%
Cc1c(C(=O)N(C)C)sc2c1c(=O)n(-c1ccccc1C(F)(F)F)c(=O)n2Cc1ccccc1C#N	66%
CCOc1ccc(N(CC(=O)Nc2ccccc2)S(C)(=O)=O)cc1	110%
Cc1ccc(NC(=O)Cn2c(=O)n(Cc3nc(C)no3)c(=O)c3cc4c(cc32)OCO4)cc1	90%
Cc1ccc(O)c(-c2n[nH]c3c2C(c2ccc(F)cc2)N(Cc2ccco2)C3=O)c1 (stereo unspecified)	2% (active)
CSc1nc2sc3c(c2c(=O)n1-c1ccccc1)CCC(C(C)(C)C)C3 (stereo unspecified)	12% (active)
Cc1ccc(O)c(C(CC(=O)NCC2(c3ccccc3)CCCC2)c2ccccc2)c1 (stereo unspecified)	6% (active)
Cc1ccc(C)c(N2CCN(C(=O)C3CCC(CNS(=O)(=O)c4ccc(Br)s4)CC3)CC2)c1 (stereo unspecified)	76%
COC(=O)CCN(c1ccccc1)S(=O)(=O)c1cc(-c2cc(C)no2)ccc1OC	90%
CCn1c2ccccc2c2cc(CN3CCN(Cc4ccccc4Cl)CC3)ccc21	1% (active)
Cc1ccc(-n2ncc3c(NCC(C)C)ncnc32)c(C)c1	10% (active)
Clc1cccc(CNc2ncnc3c2nc2n3CCCC2)c1	92%
CCCCc1ccc(NC(=O)c2ccc3c(c2)CCN3S(=O)(=O)CC)cc1	80%
CCCN1C(=O)c2[nH]nc(-c3ccccc3O)c2C1c1cccc(OCc2ccccc2)c1 (stereo unspecified)	42%
COC(=O)c1c(NC(=O)c2cc3nc(-c4ccc(OC)cc4)cc(C(F)(F)F)n3n2)sc2c1CCCC2	73%
Cc1nc2ccn(Cc3cccs3)c(=O)c2cc1C(=O)NCc1ccccc1	73%
O=S(=O)(c1cc(Cl)ccc1Cl)N1CCCC1	78%
COc1ccc(-c2csc3ncnc(Nc4cccc(OC)c4)c23)cc1	73%
COc1ccc(C(=O)Nc2ccccc2-c2nc3ccccc3s2)cc1OC	-6% (active)
CCC(=O)NCc1nc2ccccc2n1Cc1ccccc1	106%
C=CCC(CC=C)(CNC(=O)C(=O)Nc1ccc(Br)cc1)c1ccc(OC)c(OC)c1	90%

SMILES	survival
O=C(Cn1ncn2c(cc3sccc32)c1=O)NCCc1ccccc1	85%
Cc1ccc(Cl)cc1N1CCN(C(=O)c2ccc(NC(=O)c3nsc4ccccc34)cc2)CC1	1% (active)
COc1cccc(N2CC(NC(=O)C(c3ccccc3)c3ccccc3)CC2=O)c1 (stereo unspecified)	65%
Cc1cccc(C(=O)Nc2cccc(OCc3cc(=O)n4cccc(C)c4n3)c2)c1	76%
Cc1nn(C(C)(C)C)c(OC(=O)C(C)(C)C)c1Sc1ccccc1	-9% (active)
CS(=O)(=O)CCC(C(=O)Nc1cccc(C(F)(F)F)c1)N1Cc2ccccc2C1=O (stereo unspecified)	-1% (active)
Cc1ccc(NC(=O)COCc2cc(-c3cccs3)on2)cc1Cl	65%
CC(Sc1nnc(-c2ccccc2)n1N)C(=O)O (stereo unspecified)	109%
Cc1sc(NC(=O)C2c3ccccc3Oc3ccccc32)c(C(=O)OC(C)C)c1C	62%
Cc1ccc(C(=O)NCc2nnnn2-c2ccc(C)c(C)c2)cc1	82%
COc1cccc(NC(=O)CSc2nc3c([nH]c4ccccc43)c(=O)n2-c2ccccc2)c1	67%
Cc1ccc2nc(NN)nc(-c3ccccc3)c2c1	100%
COc1ccc(-c2cc(C(=O)Oc3ccccc3)c3cc(C)ccc3n2)cc1	11%
COc1ccc(OC(C)C(=O)NCc2nc(-c3cccc(C)c3)no2)cc1 (stereo unspecified)	87%
CCc1cccc(CC)c1N(COC)C(=O)Cn1c(CC)nc2ccccc21	74%
COc1ccc(NC(=O)CN2CCCN(Cc3ccc(Cl)cc3)S2(=O)=O)cc1Cl	67%
O=C(NCc1ccc2c(c1)CCN2C(=O)c1ccc(F)cc1)c1cc2ccccc2[nH]1	99%
CCCNC(=O)C1CCC(Cn2c(=O)c3sccc3n(CC(=O)N(CC)CC)c2=O)CC1 (stereo unspecified)	128%
COc1cccc(/C=C/c2nc(C#N)c(N3CCCCC3)o2)c1	67%
Cn1c(C(=O)NCCc2ccccc2)cc2c(=O)n3ccccc3nc21	80%
CCN(CC)/C(=N/OCc1ccc(Cl)cc1Cl)c1nonc1N	100%
CCN(CC)C(=O)c1c(NC(=O)c2cccc(C)c2)sc2c1CCC(C)C2 (stereo unspecified)	2% (active)
